Screening data (PubChem)
VCAM1 pot – potentiators of TNFa-induced VCAM1 expression, primary screen, imaging, HUVEC, TNFa stimulus, immunofluorescence | HUVEC TNFa-stimulated VCAM-1 immunofluorescence, high-content imaging; scaled per plate to unstimulated/TNFa-only wells | AID 808, 2007 | activation, % at 2 µM | 93,000 tested, 0.19% active;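 active = activation above the screen mean plus 3 SD, with well images confirming the hit on visual review, cut at about 28% in these data, passing the limit was not always enough; inconclusive = activation above that limit but images do not confirm it; inactive = activation not above that limit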;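 also: signal is the number of cytoplasmic VCAM-1 stained grains per positive cell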
VCAM1 pot confirm – potentiators of TNFa-induced VCAM1 expression, confirmation, imaging, HUVEC, triplicate retest | shares compounds with VCAM1 pot | HUVEC TNFa-stimulated VCAM-1 immunofluorescence imaging | activation, % at 2 µM | 230 tested, under 10 active;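 active = activation above 30% in triplicate retests at 2 µM, then confirmed by visual review of the well images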;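 also: scaled per plate between unstimulated and TNFa-stimulated DMSO control wells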
Numbers without * were called inactive; ? = inconclusive. Only a selection was taken, and hits are over-represented in it overall.

SMILES	VCAM1 pot	others
CCOC(=O)c1c(NC(=O)OC)sc(C(=O)N(CC)CC)c1C	-0.5
Cc1cc(S(=O)(=O)N2CCCC2)ccc1OCC(=O)NCc1ccco1	7.6
COc1ccc(-c2nc(C#N)c(NCc3cccnc3)o2)cc1OC	4.1
CC(C)c1cc(C(=O)NCc2ccco2)no1	-10.0
N#CC1(C#N)C2=C(CCCC2)NC(c2ccccc2)C1(C#N)C#N (stereo not drawn)	-20.0
O=C(NCc1ccco1)c1sc2cc(Cl)ccc2c1Cl	64.3*	VCAM1 pot confirm=-12.8
CCCCC1CC1C(=O)Nc1ncc2c(n1)CC(C)(C)CC2=O (stereo not drawn)	2.7
COCc1cc(Sc2ccc(Cl)cc2Cl)nc(-c2ccccc2)n1	-6.4
O=C(NCc1ccco1)c1ccc(CS(=O)(=O)Cc2ccc(Cl)cc2)o1	-92.8
CCOC(=O)c1ccc(Nc2c(CC)c(C)nc3ncnn23)cc1	?	VCAM1 pot confirm=-8.0
CN1CC(=O)Nc2ccc(F)cc2C1=O	32.4
CCOC(=O)Cc1csc(NC(=O)c2ccc(C)o2)n1	-5.6
NC(=O)C1CCN(C(=O)CSc2ccccn2)CC1	41.0*	VCAM1 pot confirm=-6.1
CCOC(=O)C1=NN(c2ccc(Cl)cc2)C(c2ccccc2)CC1=O (stereo not drawn)	-25.6
COC(=O)c1c(NC(=O)Cc2ccccc2)sc(C)c1C	-0.3
COCCCn1c(SCC(=O)NCc2ccccc2)nc2ccccc2c1=O	-2.3
CC(C)C(=O)Nc1ccc(C(=O)NNC(=O)NC2CCCCC2)cc1	-36.1
CC(C)c1ccc(Oc2cccc(C(=O)/C(C#N)=C/N(C)C)c2)cc1	-3.2
Cc1ccc(OCC(=O)Nc2ccc([N+](=O)[O-])cn2)cc1C	1.2
O=C(O)C1CCN(S(=O)(=O)/C=C/c2ccccc2)CC1	-8.0
CN(CC(=O)N1CCN(c2ccccc2)CC1)S(=O)(=O)c1cnc[nH]1	-4.2
Cn1c(=O)c(C(=O)c2ccccc2)nc2ccccc21	-7.1
CN(CP(=O)(O)CN(C)S(C)(=O)=O)S(C)(=O)=O	31.6*	VCAM1 pot confirm=-12.4
COCCn1c(C23CC4CC(CC(C4)C2)C3)n[nH]c1=S	-27.0
Cc1ccc(S(=O)(=O)NC(=O)NCc2ccc(Cl)cc2)cc1	-16.7
SMILES	VCAM1 pot	others
CC(C)(C)c1nn(-c2ccccc2)c2[nH]c(=O)c(CNCc3ccc4c(c3)OCO4)cc12	7.1
O=C(c1cn(-c2ccccc2)nc1-c1cccs1)N1CCN(c2ccccn2)CC1	-5.7
CCOC(=O)c1cnn(-c2ccccc2)c1-n1cccc1C(=O)C(=O)Nc1ccc(F)cc1	2.6
O=C(O)c1cn(-c2ccccc2)nc1-c1ccncc1	5.4
NC(=O)C1CCN(C(=O)CCCCCn2c(=O)[nH]c3ccsc3c2=O)CC1	?	VCAM1 pot confirm=-6.7
Cc1ccc(OCc2ccoc2C(=O)O)cc1C	-96.6
COc1cc(NS(=O)(=O)c2ccc(NC(=O)COc3ccc(C)cc3)cc2)nc(OC)n1	-7.4
N#Cc1nc(-c2ccc(OCc3ccccc3)cc2)oc1N1CCOCC1	-1.0
CCCOC(=O)CSC1=C(C#N)C(c2ccccc2OC)C(C#N)C(=O)N1 (stereo not drawn)	-91.6
Cn1c(Sc2ccc(C(F)(F)F)cc2[N+](=O)[O-])nnc1-c1ccccc1	0.7
CSc1cccc(NC(=O)c2c(Cl)cnn2C)c1	-32.6
CC1=C(C)/C(=N/OC(=O)c2cccc([N+](=O)[O-])c2)C=CC1=O	25.7
O=S(=O)(NCc1ccco1)c1ccc(S(=O)(=O)N2CCCCC2)cc1	-4.1
Cc1ccc(C(=O)OCC(=O)c2ccc(Cl)s2)s1	-1.6
O=C1Nc2c(c(=O)[nH]c(=O)n2-c2ccccc2F)C(C(F)(F)F)(C(F)(F)F)N1	27.5
O=C(Nc1ccccc1)N(CCN1CCOCC1)Cc1ccccc1F	10.0
CC(C)Oc1ccc(C(=O)NCc2ccco2)cc1	0.7
S=C(Nc1ccccc1)Nc1cc(Cl)ccc1Oc1ccccc1	2.2
CC1CCc2nn(CC(=O)Nc3c(F)cc(F)cc3Br)cc2C1 (stereo not drawn)	-7.2
O=S(=O)(N1CCCCCC1)N1CCN(S(=O)(=O)N2CCCCC2)CC1	-27.8
O=C1c2ccccc2-c2nc3ccccc3nc21	1.7
O=C(CN1CCC(n2nnc3ccccc32)CC1)Nc1ccc2c(c1)CCC2	?	VCAM1 pot confirm=-13.9
CCc1ccc(Nc2oc(C)cc(=O)c2C(C)=O)cc1	-6.6
CN(C(=O)CSc1nc(N)nn1-c1ccccc1)c1ccccc1	-6.9
CCOC(=O)c1ccc(NC(=O)CC2SC(=NC)N(C)C2=O)cc1 (stereo not drawn)	-17.5
SMILES	VCAM1 pot	others
CNC(=S)N1N=C(c2ccc(Br)cc2)CC1c1ccc(Br)cc1 (stereo not drawn)	69.0*	VCAM1 pot confirm=0.0
COc1ccccc1CN(Cc1ccco1)S(=O)(=O)c1ccc(-n2cnnn2)c(OC)c1	43.0*	VCAM1 pot confirm=-18.7
CC(C)CN1C(=O)c2ccc(C(=O)Nc3nccs3)cc2C1=O	-24.4
O=c1c2ccccc2nc(-c2ccoc2)n1CCc1ccccc1	-2.2
COCCNC(=O)CSc1nc2ccccc2c(=O)n1CCCC(=O)NCc1ccccc1	3.6
Cc1c(C(C)NC(=O)Nc2ccc(F)cc2F)cnn1C (stereo not drawn)	25.3
N#CC1=C(N)OC2=C(C(=O)CCC2)C1C1C=CCCC1 (stereo not drawn)	1.8
CCn1c2c(c3cc(OCC(C)C)ccc31)CCCC2=O	47.0*	VCAM1 pot confirm=-10.6
O=C(CN1C(=O)NC2(CCCCCCC2)C1=O)NCc1ccc2c(c1)OCO2	51.2*	VCAM1 pot confirm=-11.4
CCOC(=O)c1[nH]c2ccc(OC)cc2c1C	-4.2
O=C(NCC1CCCO1)C1CCC(=O)N1Cc1ccccc1Cl (stereo not drawn)	5.6
O=C(NCc1ccco1)c1sc2cc(F)ccc2c1Cl	43.7*	VCAM1 pot confirm=-10.2
CON/C=C(\C=Nc1ccc(Cl)cc1)c1ncc(C(F)(F)F)cc1Cl	1.7
O=C(NCc1ccco1)c1ccc(S(=O)(=O)c2cccc(S(=O)(=O)N3CCOCC3)c2)cc1	?	VCAM1 pot confirm=-21.4
CCOC(=O)COc1ccc2c(c1)C(=O)CC1(CCCCC1)O2	2.9
Cc1ccc(NC(=O)CCN2C(=O)CSC2=O)cc1	-9.2
O=C(Nc1ccc2nsnc2c1)c1ccc2c(c1)OCO2	-29.5
Cn1nc(-c2ccc(C(=O)N3CCN(c4ccccc4)CC3)cc2)c2ccccc2c1=O	10.5
CC(CC(=O)Nc1cc([N+](=O)[O-])ccc1Cl)c1ccccc1 (stereo not drawn)	52.6*	VCAM1 pot confirm=-20.6
O=C1CC(c2ccc(F)cc2)C2=C(CCCC2=O)N1 (stereo not drawn)	7.6
Cc1ccc(-c2nc(C#N)c(NCCN3CCCCC3)o2)cc1	43.5*	VCAM1 pot confirm=-17.0
Brc1ccc(NCc2cccc3ccccc23)nc1	31.1*	VCAM1 pot confirm=-36.1
